Reference: PubChem BioAssay (Tox21)
Several values for one entry are separate records, joined by “and”; a condition that tells them apart may be missing. Equal values may be shown once. Records with an inconclusive call do not appear. Activity calls are given as the source filed them. Unless noted, the call rests on the fitted dose curve.

Columns and labels:
[1] = Nuclear factor erythroid 2-related factor 2/antioxidant responsive element (Nrf2/ARE) small molecule agonists: qHTS cell viability counter screen in human keratinocytes (AID 1919968; active means well fitted curve in the direction sought with a large enough effect in the repeat runs; an effect the other way counts as inactive or inconclusive; further: nearly all actives have a fitted effect of over 55% in size; further: potency means the concentration at half of the fitted maximal effect)
How it was run: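 Parallel cytotoxicity read: KeratinoSens HaCaT cells, compound treatment 23 h, viability by CellTiter-Fluor fluorescence 1 h post-reagent.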

[2] = Nuclear factor erythroid 2-related factor 2/antioxidant responsive element (Nrf2/ARE) small molecule agonists: luciferase reporter gene qHTS assay in human keratinocytes (AID 1919969); further: nearly all actives have a fitted effect of over 35% in size; further: potency means the concentration at half of the fitted maximal effect
[3] = molecular target: Gonadotropin-releasing hormone receptor (Homo sapiens) (UniProt P30968); assay: Human gonadotropin-releasing hormone receptor (GnRHR) small molecule agonists, calcium flux assay in GnRHR-HEK293 cells (AID 1920063); further: nearly all actives have a fitted effect of over 35% in size
Gonadotropin-releasing hormone receptor (Homo sapiens), sequence (P30968 whole entry, looked up): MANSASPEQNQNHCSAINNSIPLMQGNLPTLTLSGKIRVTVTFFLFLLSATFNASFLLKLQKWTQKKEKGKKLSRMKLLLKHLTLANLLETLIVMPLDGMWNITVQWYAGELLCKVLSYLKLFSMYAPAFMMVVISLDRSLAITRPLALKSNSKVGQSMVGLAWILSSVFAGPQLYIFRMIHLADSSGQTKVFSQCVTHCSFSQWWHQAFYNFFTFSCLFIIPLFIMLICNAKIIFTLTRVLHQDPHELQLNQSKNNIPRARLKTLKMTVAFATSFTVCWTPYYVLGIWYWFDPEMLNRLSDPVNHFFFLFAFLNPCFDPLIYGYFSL
How it was run: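 Calcium flux, agonist mode, human GnRHR stably integrated in HEK293; dye 1 h at 37 C before compound; Ex/Em=480/540 kinetic read, 3 min; 15 concentrations, triplicate.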

[4] = molecular target: KiSS-1 receptor (Homo sapiens) (UniProt Q969F8); assay: Human kisspeptin (KISS1R) small molecule agonists, calcium flux assay in KISS1R-HEK293 cells (AID 1920064; active means well fitted curve in the direction sought with a large enough effect in the repeat runs; an effect the other way counts as inactive or inconclusive)
KiSS-1 receptor (Homo sapiens), sequence (Q969F8 whole entry, looked up): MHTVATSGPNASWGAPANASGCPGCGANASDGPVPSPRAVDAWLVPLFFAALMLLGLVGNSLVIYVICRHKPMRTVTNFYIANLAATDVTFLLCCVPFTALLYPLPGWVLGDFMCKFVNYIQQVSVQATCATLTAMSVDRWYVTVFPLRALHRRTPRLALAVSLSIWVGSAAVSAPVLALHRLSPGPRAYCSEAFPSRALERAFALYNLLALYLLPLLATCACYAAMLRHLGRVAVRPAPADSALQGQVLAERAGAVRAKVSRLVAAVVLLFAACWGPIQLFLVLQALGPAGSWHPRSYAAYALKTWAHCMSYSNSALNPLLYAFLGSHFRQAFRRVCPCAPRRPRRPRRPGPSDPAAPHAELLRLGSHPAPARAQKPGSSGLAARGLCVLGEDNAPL
How it was run: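 Triplicate 15-concentration series were applied to dye-loaded human KISS1R HEK293 cells, and agonist-evoked calcium fluorescence was captured for 3 min.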

[5] = G protein-coupled receptor (GPCR) small molecule agonists, calcium flux assay: HEK293 wild type cell line counter screen (AID 1920065)
How it was run: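 Non-specific calcium responders were flagged by adding DMSO-dissolved compounds to dye-loaded cells and reading 480/540 nm fluorescence each second for 3 min; ATP served as positive control.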

[6] = p53 small molecule agonists, cell-based qHTS assay with human liver microsomes (AID 1963577)
How it was run: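 Fluorescence of the beta-lactamase reporter in p53RE-bla cells, detected with LiveBLAzer substrate (2 h, room temperature, dark), served as the read-out after 16 h compound exposure at 37 C with human liver microsomes and NADPH, each 0.5 mg/mL final.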

[7] = p53 small molecule agonists, cell-based qHTS assay with rat liver microsomes (AID 1963578)
How it was run: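 Cells carrying a p53 response element–beta-lactamase reporter were plated and rested 5 h, then dosed with compound in DMSO plus rat liver microsomes and NADPH, each at 0.5 mg/mL final. After 16 h at 37 C, LiveBLAzer substrate was added for 2 h.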

[8] = p53 small molecule agonists, cell-based qHTS assay with human liver microsomes: qHTS cell viability counter screen (AID 1963579); further: nearly all actives have a fitted effect of over 45% in size; further: potency means the concentration at half of the fitted maximal effect
How it was run: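 Cytotoxicity counter screen: p53RE-bla, 4,000 cells/well; 5 h settle, 37 C/5% CO2; cpd + HLM 0.5 mg/mL + NADPH 0.5 mg/mL (final); 16 h, 37 C; CellTiter-Glo, 30 min RT, luminescence.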

[9] = p53 small molecule agonists, cell-based qHTS assay with rat liver microsomes: qHTS cell viability counter screen (AID 1963580); further: nearly all actives have a fitted effect of over 45% in size; further: potency means the concentration at half of the fitted maximal effect
How it was run: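 Cytotoxicity counter screen: intracellular ATP measured by CellTiter-Glo luminescence in the same wells as the beta-lactamase reporter read, on HCT-116 p53RE-bla cells exposed 16 h at 37 C to compounds with rat liver microsomes and NADPH, each 0.5 mg/mL final.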

[10] = p53 small molecule agonists, cell-based qHTS assay: qHTS cell viability counter screen (AID 1963581); further: nearly all actives have a fitted effect of over 45% in size; further: potency means the concentration at half of the fitted maximal effect
How it was run: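 Multiplexed with the reporter read, a CellTiter-Glo step (30 min, room temperature) gauges ATP-based viability of HCT-116 p53RE-bla cells after 16 h compound incubation at 37 C.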

[11] = p53 small molecule agonists, cell-based qHTS assay (AID 1963582; active means well fitted activation curve with a large enough effect in the signal ratio in the repeat runs, not every such curve was filed as active; the % refers to the signal ratio)
How it was run: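 Beta-lactamase reporter cells (p53RE-bla) treated with compounds for 16 h at 37 C; FRET substrate, 2 h, room temperature; fluorescence intensity.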

[12] = molecular target: 5-hydroxytryptamine receptor 2A (Homo sapiens) (UniProt P28223); assay: 5-hydroxytryptamine receptor 2A (HTR2A) small molecule antagonists, cell-based qHTS assay (AID 1963586); further: nearly all actives have a fitted effect of over 45% in size
5-hydroxytryptamine receptor 2A (Homo sapiens), sequence (P28223 whole entry, looked up): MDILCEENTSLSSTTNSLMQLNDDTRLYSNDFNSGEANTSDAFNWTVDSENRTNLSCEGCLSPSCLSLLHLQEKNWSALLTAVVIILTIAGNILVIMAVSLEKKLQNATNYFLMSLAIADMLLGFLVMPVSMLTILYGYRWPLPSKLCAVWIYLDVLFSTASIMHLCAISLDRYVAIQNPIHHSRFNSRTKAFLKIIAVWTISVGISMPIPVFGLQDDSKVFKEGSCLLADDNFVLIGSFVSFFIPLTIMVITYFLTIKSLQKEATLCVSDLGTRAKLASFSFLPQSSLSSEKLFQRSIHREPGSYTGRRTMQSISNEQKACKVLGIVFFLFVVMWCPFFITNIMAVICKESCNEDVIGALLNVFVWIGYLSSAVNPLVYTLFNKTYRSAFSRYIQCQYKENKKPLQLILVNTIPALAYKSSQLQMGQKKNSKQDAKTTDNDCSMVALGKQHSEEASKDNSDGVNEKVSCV
How it was run: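 CHO cells stably expressing human HTR2A were plated for 18 h at 37 C, then loaded with calcium dye for 1 h. Compounds were preincubated 5 min at room temperature before DOI (4 nM solution) was added. Kinetic fluorescence was read for 3 min.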

[13] = molecular target: 5-hydroxytryptamine receptor 2A (Homo sapiens) (UniProt P28223); assay: 5-hydroxytryptamine receptor 2A (HTR2A) small molecule agonists, cell-based qHTS assay (AID 1963587); further: nearly all actives have a fitted effect of over 30% in size
How it was run: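 CHO cells stably expressing human HTR2A, plated 18 h, loaded with calcium dye 1 h at 37 C. Agonist mode: compounds added and intracellular calcium fluorescence recorded kinetically for 2 min at 1 sec intervals.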

[14] = molecular target: Muscarinic acetylcholine receptor M1 (Homo sapiens) (UniProt P11229); assay: Cholinergic receptor muscarinic 1 (CHRM1) small molecule antagonists, cell-based qHTS assay (AID 1963588); further: nearly all actives have a fitted effect of over 40% in size
Muscarinic acetylcholine receptor M1 (Homo sapiens), sequence (P11229 whole entry, looked up): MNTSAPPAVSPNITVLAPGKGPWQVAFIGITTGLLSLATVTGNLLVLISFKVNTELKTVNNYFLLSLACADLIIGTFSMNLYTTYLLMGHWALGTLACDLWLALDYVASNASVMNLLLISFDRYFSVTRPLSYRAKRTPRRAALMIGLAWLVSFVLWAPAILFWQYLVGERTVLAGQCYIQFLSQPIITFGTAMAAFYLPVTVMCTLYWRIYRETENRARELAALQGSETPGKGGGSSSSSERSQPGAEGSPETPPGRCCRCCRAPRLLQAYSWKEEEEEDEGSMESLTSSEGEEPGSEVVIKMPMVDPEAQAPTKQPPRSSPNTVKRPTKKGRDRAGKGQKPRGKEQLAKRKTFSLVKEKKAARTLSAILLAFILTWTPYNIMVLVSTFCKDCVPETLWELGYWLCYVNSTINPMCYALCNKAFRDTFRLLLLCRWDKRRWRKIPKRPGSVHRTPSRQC
How it was run: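 Compounds were tested at 15 concentrations in three independent runs. Dye-loaded CHRM1-CHO cells were exposed 5 min at room temperature before stimulation by acetylcholine added at 50nM. Intracellular calcium was read kinetically on FDSS for 3 min.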

[15] = molecular target: Muscarinic acetylcholine receptor M1 (Homo sapiens) (UniProt P11229); assay: Cholinergic receptor muscarinic 1 (CHRM1) small molecule agonists, cell-based qHTS assay (AID 1963589); further: nearly all actives have a fitted effect of over 35% in size
How it was run: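 qHTS, 15-point titration, 3 independent runs: compounds pin-transferred onto dye-loaded CHRM1-CHO cells (human M1), calcium fluorescence followed every second to detect agonism.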

[16] = cAMP Responsive Elements (CRE) small molecule agonists, cell-based qHTS assay (AID 1963590)
How it was run: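 Quantitative HTS for CRE agonists: HEK 293T CRE-bla cells, overnight plating, 3 h compound incubation at 37 C/5% CO2, then 2 h room-temperature LiveBLAzer B/G FRET substrate loading.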

[17] = cAMP Responsive Elements (CRE) small molecule antagonists, cell-based qHTS assay (AID 1963591; active means well fitted inhibition curve with a large enough effect in the signal ratio in the repeat runs, not every such curve was filed as active; the % refers to the signal ratio)
How it was run: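 Fluorescence intensity from cleaved LiveBLAzer B/G substrate (2 h, room temperature) quantified CRE-bla activity in HEK 293T cells exposed 3 h to compound with 0.25 uM final NKH477.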

[18] = molecular target: Beta-2 adrenergic receptor (Homo sapiens) (UniProt P07550); assay: Adrenergic beta2 receptor (ADRB2) small molecule antagonists, cell-based qHTS assay (AID 1963592); further: series mostly up to about 92 µM; nearly all actives have a fitted effect of over 50% in size
Beta-2 adrenergic receptor (Homo sapiens), sequence (P07550 whole entry, looked up): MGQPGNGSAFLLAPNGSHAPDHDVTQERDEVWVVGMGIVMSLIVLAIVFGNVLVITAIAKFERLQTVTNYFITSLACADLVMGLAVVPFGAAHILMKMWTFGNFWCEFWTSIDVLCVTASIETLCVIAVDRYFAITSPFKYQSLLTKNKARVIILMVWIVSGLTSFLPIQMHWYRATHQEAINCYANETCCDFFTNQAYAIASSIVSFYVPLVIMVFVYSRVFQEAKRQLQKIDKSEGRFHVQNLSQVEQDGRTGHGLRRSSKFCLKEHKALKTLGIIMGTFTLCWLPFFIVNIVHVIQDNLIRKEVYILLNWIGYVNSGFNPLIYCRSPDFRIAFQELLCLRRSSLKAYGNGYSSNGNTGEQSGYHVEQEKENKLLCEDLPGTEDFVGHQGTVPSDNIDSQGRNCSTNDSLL
How it was run: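 Assay format: CHO-ADRB2 cells, 18-20hr seeding at 37C/5% CO2, then compound plus 1nM isoproterenol agonist mix for 0.5hr RT. Homogeneous time-resolved fluorescence cAMP detection after 1hr, expressed as 665/615 nm ratio.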

[19] = molecular target: Beta-2 adrenergic receptor (Homo sapiens) (UniProt P07550); assay: Adrenergic beta2 receptor (ADRB2) small molecule agonists, cell-based qHTS assay (AID 1963593);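 further: CHO cells stably overexpressing human ADRB2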
How it was run: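 CHO cells stably over-expressing ADRB2 were plated overnight at 37C, then dosed with compounds plus a stimulation mix containing 100uM IBMX and 25uM Ro-20-1724 for 0.5hr at room temperature. cAMP was measured by HTRF competition, 1hr.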

[20] = molecular target: D(2) dopamine receptor (Homo sapiens) (UniProt P14416); assay: Dopamine D2 receptor (DRD2) small molecule agonists, cell-based qHTS assay (AID 1963594); further: nearly all actives have a fitted effect of over 35% in size
D(2) dopamine receptor (Homo sapiens), sequence (P14416 whole entry, looked up): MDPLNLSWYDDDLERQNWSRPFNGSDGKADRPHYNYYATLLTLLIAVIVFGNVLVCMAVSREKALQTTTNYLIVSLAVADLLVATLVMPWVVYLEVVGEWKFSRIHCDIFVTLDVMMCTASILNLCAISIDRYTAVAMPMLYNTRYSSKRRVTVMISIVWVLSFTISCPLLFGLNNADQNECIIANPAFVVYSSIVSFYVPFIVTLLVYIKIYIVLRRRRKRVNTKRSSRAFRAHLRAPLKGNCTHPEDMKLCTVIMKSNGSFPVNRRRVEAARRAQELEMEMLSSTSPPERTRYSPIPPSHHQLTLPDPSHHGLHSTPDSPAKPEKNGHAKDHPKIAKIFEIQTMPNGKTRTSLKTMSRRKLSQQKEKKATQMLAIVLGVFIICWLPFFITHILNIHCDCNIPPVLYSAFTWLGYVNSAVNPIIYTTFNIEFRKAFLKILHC
How it was run: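 HEK293 cells stably expressing human DRD2, pre-treated with PDE inhibitor Ro20-1724 (0.1 mM final) and compound 10 min at room temperature, then stimulated with NKH477 (200nM […]) for 30 min. cAMP read by HTRF (665/620 nm).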
On the % scale 0 is the no-effect control and ±100 the full control effect.

NC(=O)c1ncn([C@@H]2O[C@H](CO)[C@@H](O)[C@H]2O)c1O
inactive: Potency [1] | Potency [2] | Potency [3] | Potency [4] | Potency [5] | Potency [6] | Potency [7] | Potency [8] | Potency [9] | Potency [10] | Potency [11] | Potency [12] | Potency [13] | Potency [14] | Potency [15] | Potency [16] | Potency [17] | Potency [18] | Potency [19] | Potency [20]

CCOC(=O)C(C)C(C)=O (stereo not drawn)
inactive: Potency [1] | Potency [2] | Potency [3] | Potency [4] | Potency [5] | Potency [6] | Potency [7] | Potency [8] | Potency [9] | Potency [10] | Potency [11] | Potency [12] | Potency [13] | Potency [14] | Potency [15] | Potency [16] | Potency [17] | Potency [18] | Potency [19] | Potency [20]

N[C@@H](CSSC[C@H](N)C(=O)O)C(=O)O
inactive: activity change, negative = cytotoxicity [1] -0.627% [at 0.349 µM] | activity change [3] 1.59% [at 0.217 µM, hits give high values] | activation [4] -0.737% [at 0.29 µM] | activation [5] -0.257% [at 0.217 µM] | activation [6] 0.648% [at 0.249 µM] | activation [7] -1.5% [at 0.249 µM] | activity change, negative = cytotoxicity [8] 1.19% [at 0.249 µM] | activity change, negative = cytotoxicity [9] -2.37% [at 0.249 µM] | activity change, negative = cytotoxicity [10] 0.512% [at 0.249 µM] | activation [11] 2.6% [at 0.249 µM] | activity, negative = inhibition [12] -6.07% [at 0.233 µM] | activation [13] 4.74% [at 0.292 µM] | activity, negative = inhibition [14] 11.3% [at 0.232 µM] | activation [15] 1.52% [at 0.29 µM] | activation [16] 0.0077% [at 0.349 µM] | activity change, negative = inhibition [17] -2.16% [at 0.349 µM] | activity change, negative = inhibition [18] 8.85% [at 0.349 µM] | activation [19] -18.9% [at 0.349 µM] | activation [20] -4.71% [at 0.349 µM]
active: Potency [2] 0.376 µM

CN(C)c1ccc(C(=C2C=CC(=[N+](C)C)C=C2)c2ccc(N(C)C)cc2)cc1
active: Potency [1] 7.66 µM and 13.7 µM | Potency [2] 6.08 µM | Potency [8] 32.2 µM and 40.8 µM | Potency [9] 22.8 µM and 36.3 µM | Potency [10] 18.1 µM and 40.8 µM and 17.8 µM
inactive: Potency [3] | Potency [4] | Potency [5] | Potency [6] | Potency [7] | Potency [11]

[Cl][Eu]([Cl])[Cl]
inactive: Potency [1] | Potency [2] | Potency [3] | Potency [4] | Potency [5] | Potency [6] | Potency [7] | Potency [8] | Potency [9] | Potency [10] | Potency [11] | Potency [12] | Potency [13] | Potency [14] | Potency [15] | Potency [16] | Potency [17]

NCc1ccc(S(N)(=O)=O)cc1
inactive: Potency [1] | Potency [2] | Potency [3] | Potency [4] | Potency [5] | Potency [6] | Potency [7] | Potency [8] | Potency [9] | Potency [10] | Potency [11] | Potency [12] | Potency [13] | Potency [14] | Potency [15] | Potency [16] | Potency [17] | Potency [18] | Potency [19] | Potency [20]

CCCCC(CC)COCCC#N (stereo not drawn)
inactive: Potency [1] | Potency [2] | Potency [3] | Potency [4] | Potency [5] | Potency [6] | Potency [7] | Potency [8] | Potency [9] | Potency [10] | Potency [11] | Potency [12] | Potency [13] | Potency [14] | Potency [15] | Potency [16] | Potency [17] | Potency [18] | Potency [19] | Potency [20]
